Data published in PubChem BioAssay (NCI).
Compounds without any hit were thinned out: in the full panel of roughly 83,000, 20% have a hit.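 The test compound was applied at a single concentration to cells in 96-well plates for 48 hours, and percent growth was recorded.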 Active and inactive are the calls of the source. Rule for the calls: active = growth percent below 10; inactive = the rest.

tested on: A549/ATCC NSCLC; assay: NCI-60 one-dose screen, 48 h (100 = growth as untreated, 0 = no growth, -100 = all killed); details: 10 µM unless noted

SMILES | growth
COc1cc2c3c(c1)nc(C)n3CCC2 | 82% (inactive)
Cc1sc2c(c1C)c(=O)nc1c(-c3nc4ccccc4s3)n[nH]n12 | 97.2% (inactive)
COc1cc2c(cc1OCCCCCN1CCN(c3ncnc4ccccc34)CC1)N=CC1CCCN1C2=O (centres undefined) | 1.13% (active)
COc1cc2c(cc1OCCCCN1CCN(CC(=O)Nc3ccc(Cl)cc3C(=O)c3ccccc3Cl)CC1)N=CC1CCCN1C2=O (centres undefined) | -69.5% (active)
CCOC(=O)C1=C(C)NC(=O)NC1c1cc(=O)oc2ccc(C)cc12 (centres undefined) | 97.6% (inactive)
COc1ccc2nc3cc(Cl)ccc3c(Nc3ccc(N(C)C)cc3)c2c1 | 69.3% (inactive)
C[C@@H](C[C@H](CCO)c1cc(C(F)(F)F)cc(C(F)(F)F)c1)c1ccc2ccccc2c1 | 87.7% (inactive)
COc1ccc2c(CCCc3ccc(Cl)cc3Cl)c3[n+](cc2c1OC)CCc1cc2c(cc1-3)OCO2 | 11.9% (inactive)
COc1cc2c(cc1OCCCCCCN1CCN(c3ncnc4ccccc34)CC1)N=CC1CCCN1C2=O (centres undefined) | 1.08% (active)
c1cc[n+](Cc2c3ccccc3cc3c2ccc2ccccc23)cc1 | 63.7% (inactive)
CC(C)[C@@H]1CC[C@]2(CO2)[C@@H]2C(=O)OCC(C(=O)O)=C[C@H]21 | 15.5% (inactive)
N#Cc1c(NC(=O)c2cccs2)[n+]([O-])c2ccc(F)cc2[n+]1[O-] | 106% (inactive)
CC(CCCC(=O)O)c1ccoc1 (centres undefined) | 100% (inactive)
CCCCCCCC(=O)SCC/C=C/[C@@H]1CC(=O)NCc2nc(co2)C2=N[C@@](C)(CS2)C(=O)N[C@@H](C(C)C)C(=O)O1 | -2.81% (active)
Nc1c(C(=O)c2ccccc2)sc2nc(-c3cccs3)ccc12 | 19.6% (inactive)
COc1ccc2c(CCCCC(c3ccccc3)c3ccccc3)c3[n+](cc2c1OC)CCc1cc2c(cc1-3)OCO2 | -22.5% (active)
CC(C)(C)C(=O)OCOP(=O)(OCOC(=O)C(C)(C)C)C1CCCN(OC(=O)c2ccccc2)C1=O (centres undefined) | 24.6% (inactive)
O=C(Cc1ccccc1)Nc1nnc(NC2CCN(c3nnc(NC(=O)Cc4ccccc4)s3)CC2)s1 | 34.4% (inactive)
CCCCCCC1(/C=N/NC(N)=O)NC(=O)NC1=O (centres undefined) | 70.5% (inactive)
CC(N)C(Cc1ccc(Cl)cc1)c1ccc(Cl)cc1 (centres undefined) | 42.1% (inactive)

SMILES | growth
CC(C)[C@@H](C)/C=C/[C@@H](C)[C@H]1CCC2=C3C=CC4=CC(=O)CC[C@]4(C)[C@H]3CC[C@@]21C | 77.4% (inactive)
CCOC(=O)C1=C(C)N=C2Sc3cc(OC(F)(F)F)ccc3N2[C@H]1c1ccccn1 | 30.1% (inactive)
COC(=O)[C@]12CC[C@@H](C)[C@H](C)[C@@H]1C1=CC[C@@H]3[C@@]4(C)C(c5cnco5)=C[C@@](C)(CO)C4=CC[C@@]3(C)[C@]1(C)CC2 | 47.1% (inactive)
C=C1C(=O)O[C@H]2[C@H]1CC/C(Cn1cc(-c3cc(C)c(C)cc3C)nn1)=C\CC[C@@]1(C)O[C@@H]21 | 26% (inactive)
C=C1C(=O)O[C@H]2[C@H]1CC/C(CNC(=O)c1cc3cc(OC)ccc3[nH]1)=C\CC[C@@]1(C)O[C@@H]21 | 18.5% (inactive)
C=CCC(=O)N[C@H](/C=C/C(=O)O)Cc1ccc(-c2cc(Cl)cc(Cl)c2)cc1 | 76.9% (inactive)
NN1C(=O)CSC1=S | 65.5% (inactive)
CC(=O)C(C(C)=O)C(c1ccccc1)C(C(C)=O)C(C)=O | 89.3% (inactive)
COc1cc(NCCN(CC(C)C)CC(C)C)c2ncc(C)cc2c1 | 31.7% (inactive)
COc1ccc2c(CCC(c3ccccc3)c3ccccc3)c3[n+](cc2c1OC)CCc1cc2c(cc1-3)OCO2 | 15.7% (inactive)
O=C1CC(c2ccc3c(c2)OCO3)c2ncn(-c3ccc(Cl)cc3)c2N1 (centres undefined) | 48.7% (inactive)
Clc1nc(Cl)c2ncn(CC#CCn3cnc4c(Cl)nc(Cl)nc43)c2n1 | 8.8% (active)
COc1ccc(C2CC(=O)c3c(O)c(OC)c(OC)c(OC)c3O2)c(O)c1 (centres undefined) | 28.1% (inactive)
C[N+](C)(CCOC(c1ccccc1)c1ccccc1)CC(=O)OCc1ccccc1 | 102% (inactive)
Nc1c2c(c(O)c3c1=C(CO)C=N3)=NCCS2 | -72% (active)
Cc1cccc(NC(=O)[C@@H]2c3ccccc3C(=O)N(c3ccc(Cl)cc3)[C@H]2c2ccc(Cl)cc2)n1 | 23.6% (inactive)
CC(N)C(Cc1ccccc1)c1ccc(Cl)cc1 (centres undefined) | 76.2% (inactive)
C=CCCCC(=O)CCC(=O)OCC1O[C@@H](O[C@@H]2C(O)[C@@H](OC(C)=O)C(C)O[C@H]2O[C@H](CC=C)CCCCC)C(O)[C@@H](OC(=O)/C(C)=C/C)[C@@H]1OC(=O)/C=C/c1ccccc1 (some centres undefined) | 24.6% (inactive)
COc1ccc2c(c1OC)C(=O)O[C@@H]2[C@H]1c2c(c(C#CC#Cc3ccc(F)c(F)c3)c3c(c2OC)OCO3)CCN1C | 67.8% (inactive)
